# The panel holds about 83,000 compounds, 20% with a hit somewhere; the sample as a whole holds those more often.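 How to read the values: 0–100, growth inhibition (40 = 60% inhibited); 0, no net growth; -100 to 0, cell death (-40 = 40% of starting cells died; -100 = all dead).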 Values without a mark were called inactive. Activity calls are given as the source filed them.
# Test system: OVCAR-3 ovarian
# Experiment: NCI-60 one-dose screen, 48 h (100 = growth as untreated, 0 = no growth, -100 = all killed)
# Settings: 10 µM unless noted
# Experimental: Growth inhibition of the OVCAR-3 human tumor cell line is measured as a screen for anti-cancer activity. Cells are grown in 96 well plates and exposed to the test compound for 48 hours. Compounds are tested at a single concentration, which is 10^-5 M for most compounds. The reported endpoint is percent growth (GI% or GIPRCNT), where numbers from 0 - 100% represent growth inhibition, and numbers from -100% - 0 represent cell death. For example, a value of 40 represents 60% growth inhibition. A value of 0 means no net growth occurred over the course of the experiment. A value of -40 indicates 40% of cells at the beginning of the experiment died by the end of the experiment. A value of -100 means all cells are dead at the end of the experiment.
# NCI-60 Human Tumor Cell Lines Screen was performed using the standard one-dose NCI protocol, which is described in more detail at https://dtp.cancer.gov/discovery_development/nci-60/default.htm.
# Compounds with GIPRCNT values below 10 were considered active. Activity score was based on GIPRCNT using the following formula: […]
# Score is 0 for GIPRCNT values of 100 or above, 50 for GIPRCNT values of 0, and 100 for GIPRCNT values of -100.
row,SMILES,growth
1,Cc1ccc2c(n1)C(=O)C(Br)=C(C1CCCC1)C2=O,82.9%
2,Cc1ccc2c(n1)C(=O)C(Br)=C(CC(C)C)C2=O,53.1%
3,Nc1n[nH]c2cccc(C#Cc3cccc(C(=O)Nc4cc(C(F)(F)F)cc(C(F)(F)F)c4)c3)c12,90.6%
4,C#Cc1c2c(c(OC)c3c1OCO3)[C@H]([C@H]1OC(=O)c3c1ccc(OC)c3OC)N(C)CC2,87.1%
5,Fc1ccc(CNc2c3ccccc3nc3ccccc23)c(F)c1,70.2%
6,Nc1nc(-c2ccc(Cl)cc2)nc2c1sc(=S)n2-c1ccccc1,40.2%
7,OB1OCc2cc(/C=C/c3cccc(C(F)(F)F)c3)ccc21,-27.3% (active)
8,COC1=CC(c2ccc[nH]2)=N/C1=C\c1[nH]c(C)c(C(=O)OC(C)C)c1C,-53.9% (active)
9,COCCn1cc(-c2nc(-c3cc4cccnc4[nH]3)cs2)c2cc(OC)ccc21,27.6%
10,COc1c(B(O)O)cccc1-c1cc(C)c2c(ccc3[nH]ncc32)n1,113%
11,c1cnc2c(-c3nc4ccc5[nH]ncc5c4c4c3CCCC4)c[nH]c2c1,26.4%
12,O=c1[nH]c(-c2ccccc2)nc2sc3cc(O)ccc3c12,93.4%
13,CC1(C)CC(=O)C2=C(C1)N(c1ccc(OC(F)(F)F)cc1)C(N)=C(C#N)C2c1ccc(Br)cc1F (stereo not given),58%
14,COc1cc(OCc2cccc(Br)c2C)cc(OC)c1C=O,87.1%
15,NC(=O)CSc1oc(-c2ccccc2)nc1S(=O)(=O)c1ccc(Br)cc1,62.5%
16,COc1cc(-c2nc3sccn3c2-c2ccnc(NCCNS(=O)(=O)c3ccccc3)n2)ccc1F,74.9%
17,CC(=O)c1c(C)nc2ccccc2c1/C=C/c1ccc(F)cc1,92.9%
18,O=C(NCc1ccc(Cl)cc1Cl)C1CCC(=O)N1c1cccs1 (stereo not given),108%
19,Fc1cccc(Oc2ccc(Nc3ncnc4ccc(OCCCN5CCOCC5)cc34)cc2Cl)c1,45.4%
20,COc1cc2c(cc1OCCCN1CCN(CCCOc3cc4c(cc3OC)C(=O)N3CCC[C@H]3C=N4)CC1)C=CC(C)(C)O2,-75.6% (active)

row,SMILES,growth
1,CC(C)c1ccc(C(=O)Nc2nc3ccc(O)c(CN(C)C)c3s2)cc1,91.3%
2,COc1ccc(C(=O)Nc2cccc(-c3cc(=O)c4c(OC)c(OC)c(OC)cc4o3)c2)cc1,66.8%
3,CCO/C=N/C1=C(C#N)C(c2ccc(Cl)cc2)c2sc3c(F)cccc3c2O1 (stereo not given),25.3%
4,N#CC1=C(N)Oc2c(ccc3ccccc23)C1c1ccccc1 (stereo not given),-2.34% (active)
5,Cc1ccc(C)n1-c1ccccc1-n1c(C)ccc1C,120%
6,COc1ccc(-c2cc(-c3ccc(Cl)cc3)c(C#N)c(=O)n2Cc2ccc(C(=O)Nc3ccccc3N)cc2)cc1,42.6%
7,c1csc(-c2ccc(CNc3c4ccccc4nc4ccccc34)cc2)c1,9.5% (active)
8,COC1/C=C/OC2(C)Oc3c(C)c(O)c4c(O)c(c(/C=N/Nc5ccc([N+](=O)[O-])cc5[N+](=O)[O-])c(O)c4c3C2=O)NC(=O)C(C)=C/C=C/C(C)C(O)C(C)C(O)C(C)C(OC(C)=O)C1C (stereo not given),-42.1% (active)
9,COc1cc2oc(-c3cccc(NC(=O)c4ccccc4)c3)cc(=O)c2c(OC)c1OC,84.2%
10,C=CCc1c(O)c(C(=O)/C=C/c2ccccc2)c(OC)c2ccoc12,13.7%
11,COc1ccc(-c2nc3cc(C(=O)NCc4ccccc4)ccc3n2C2CCCCC2)cc1,85.8%
12,CCCCCCC12CCC(=O)N1CCc1cncn12 (stereo not given),118%
13,COC(=O)Nc1nc2ccc(S(=O)c3ccccc3)cc2[nH]1 (stereo not given),57.9%
14,COc1ccc(C(O)c2cc3c(N)c(C(=O)Nc4cccc(Br)c4)sc3nc2C)cc1 (stereo not given),3.84% (active)
15,Nc1nc2ccccc2c2c(=O)c3cccc(Cl)c3sc12,115%
16,Nc1ncnc2c1N=C(c1ccc(Br)cc1)CC(c1cccc(Nc3ccnc4cc(C(F)(F)F)ccc34)c1)N2 (stereo not given),83.9%
17,CCCC/C=C/[C@@H]1C[C@H]1CCO,109%
18,O=C1/C(=C/c2cccc(F)c2)CN(C(=O)C(Cl)Cl)C/C1=C\c1cccc(F)c1,-92.2% (active)
19,Cn1cc(-c2csc(-c3cn(C(=O)OC(C)(C)C)c4ccc(Br)cc34)n2)c2ccnc(Cl)c21,97.3%
20,C1CN(SSN2CCOCC2)CCO1,-82.2% [100 µM] (active)

# Source: PubChem BioAssay (NCI)
